About 83,000 compounds went through this panel and 20% of them were active in at least one assay; those are over-represented in the sample as a whole.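 Step 1: grow cells in 96-well plates. Step 2: add test compound at a single concentration. Step 3: incubate 48 h. Step 4: record percent growth.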 A number with no mark means an inactive call. The source made the active and inactive calls. How the source made its calls: active means growth percent below 10; inactive means the rest.
Key:
Assay in all cases: NCI-60 one-dose screen, 48 h (100 = growth as untreated, 0 = no growth, -100 = all killed)
Settings in all cases: 10 µM
HCT-15 colon = test system: HCT-15 colon
HT29 colon = test system: HT29 colon
SNB-75 CNS = test system: SNB-75 CNS
SNB-19 CNS = test system: SNB-19 CNS
U251 CNS = test system: U251 CNS
PC-3 prostate = test system: PC-3 prostate
SK-MEL-5 melanoma = test system: SK-MEL-5 melanoma
UACC-62 melanoma = test system: UACC-62 melanoma
LOX IMVI melanoma = test system: LOX IMVI melanoma
SK-MEL-28 melanoma = test system: SK-MEL-28 melanoma

| SMILES | growth (HCT-15 colon) | growth (HT29 colon) | growth (SNB-75 CNS) | growth (SNB-19 CNS) | growth (U251 CNS) | growth (PC-3 prostate) | growth (SK-MEL-5 melanoma) | growth (UACC-62 melanoma) | growth (LOX IMVI melanoma) | growth (SK-MEL-28 melanoma) |
| --- | --- | --- | --- | --- | --- | --- | --- | --- | --- | --- |
| C/C(=C\CSc1ccccc1C(=O)O)CCCC(C)CCCC(C)CCCC(C)C (stereo not given) | 21.5% | 59.4% | 114% | 80.4% | 46.8% | 41% | 24.8% | 42.5% | 26.3% | 71.5% |
| O=c1[nH]c2ccc(Cl)cc2cc1CSc1ccc(Nc2nccc(-c3ccc4ccccc4c3)n2)cc1 | 12.6% | 75.1% | 107% | 71.8% | 45.7% | 62.4% | 98.4% | 106% | 60.4% | 90.8% |
| Cc1ccc(-c2cc(C(=O)N=Nc3c(O)[nH]c4ccc(Br)cc34)c3ccccc3n2)cc1 | 8.77% (active) | 42.1% | 102% | 61.1% | 21.7% | 52.9% | 96.7% | 60.6% | 25.3% | 84.4% |
| Cc1ccc(-c2ccc(SCC(=O)Nc3ccc(S(N)(=O)=O)cc3Br)nn2)cc1 | 9.74% (active) | 11.4% | 68% | 39.5% | -45.8% (active) | 18.4% | 68.4% | 60% | -66.4% (active) | 60.9% |
| CCCCSc1nc(Nc2ccc(/C(C)=N/NC(N)=S)cc2)c(C#N)c(-c2ccc(OC)cc2)n1 | 75.9% | 86.7% | 37.7% | 63.8% | 22.8% | 85.2% | 46.2% | 44.7% | -10.1% (active) | 90.5% |
| O=C(Nc1ccccc1)Nc1nc2ccccc2s1 | 66.7% | 89.4% | 109% | 89.7% | 95.9% | 67.3% | 61.1% | 48.3% | 83.2% | 41.4% |
| COc1ccc2[nH]c(O)c(N=NC(=O)COc3ccc(NC(=O)Nc4ccc(Cl)c(Cl)c4)cc3)c2c1 | 56.1% | -88.4% (active) | -37% (active) | 7.22% (active) | -94.2% (active) | -33.4% (active) | -56.3% (active) | 14.4% | -100% (active) | -59.8% (active) |
| Nc1nc(-c2ccccc2)cs1 | 23.7% | 78.6% | 59.2% | 77% | 28.3% | 25.1% | 59.1% | 53.4% | 22% | 87.9% |
| COc1cc(NC(=O)c2cc(-c3ccc(F)cc3F)ccc2O)cc(OC)c1OC | 41.1% | 110% | 40.9% | 31.1% | 32.6% | 21.9% | -15.7% (active) | 0.606% (active) | 55.3% | 25% |
| COc1ccc2cc([C@H](C)C(=O)NCc3ccccc3)ccc2c1 | 29.1% | 5.25% (active) | 6.97% (active) | 31.7% | 25% | 49.5% | 18.7% | 22.1% | 43% | 64.4% |
| O=C1NC(=NC23CC4CC(CC(C4)C2)C3)N/C1=C\c1ccc2ncoc2c1 | 0.0072% (active) | 4.66% (active) | -8.6% (active) | 6.88% (active) | 10% | 5.37% (active) | 1.95% (active) | -71.4% (active) | 0.372% (active) | -18.6% (active) |
| O=C(Cn1cc(CSc2nnc3oc4ccccc4n23)nn1)Nc1cccc(Cl)c1 | 62.4% | 82.3% | 51% | 74.5% | 70.6% | 50.4% | 58.3% | 49.6% | 58.3% | 81.5% |
| C=CC(=O)Nc1ccc(C(=O)/C=C/c2ccc(N(C)CCF)cc2)c(O)c1 | -52% (active) | -61.4% (active) | -8.38% (active) | -15.6% (active) | -94.7% (active) | 6.54% (active) | -90.7% (active) | -42.6% (active) | -81% (active) | -77.8% (active) |
| O=C(Nc1cccc([N+](=O)[O-])c1)Nc1cccc([N+](=O)[O-])c1 | 62.7% | 87.3% | 90.5% | 81.7% | 88.7% | 52% | 69.6% | 68.5% | 87.7% | 88.7% |
| COc1ccc(-c2nc(S(=O)(=O)c3ccc(C)cc3)c(S(=O)(=O)CC(=O)N(C)Cc3ccccc3)o2)cc1 | -39.6% (active) | 8.42% (active) | 78.7% | 72.1% | 23.6% | 63.7% | 78.4% | 46.7% | -91.1% (active) | 64.8% |
| COc1ccc(-c2nc(S(=O)(=O)c3ccc(C)cc3)c(S(C)(=O)=O)o2)cc1 | -72.6% (active) | -74.8% (active) | 43.6% | 65.5% | -90.3% (active) | 20.8% | 10.1% | -58.2% (active) | -89.1% (active) | -98.2% (active) |
| Cc1cc(C(F)(F)F)ccc1C(=O)Nc1sc2c(c1C#N)CCC(=O)C2 | -69.5% (active) | -27.8% (active) | -5.51% (active) | -2.98% (active) | 12% | 4.6% (active) | -98.9% (active) | -81.3% (active) | 2.84% (active) | -83.9% (active) |
| Cn1cc(-c2cc(N)n3nc(-c4c[nH]c5ccc(Br)cc45)cc3n2)c2cccnc21 | -77% (active) | -81.7% (active) | -73.1% (active) | -83.5% (active) | -83.9% (active) | -45.9% (active) | -98.3% (active) | -93.9% (active) | -95.6% (active) | -95.8% (active) |
| N#Cc1c(NC(=O)c2ccc(C(F)(F)F)c(Cl)c2)sc2c1CCC(=O)C2 | -62.3% (active) | -25.8% (active) | -37.7% (active) | -55.3% (active) | -84.7% (active) | -10.2% (active) | -98.8% (active) | -78.9% (active) | -52.6% (active) | -83.4% (active) |
| CC1(C)CC[C@]2(C(=O)Nc3ccccc3)CC[C@]3(C)C(=CC[C@@H]4[C@@]5(C)CC[C@H](N)C(C)(C)[C@@H]5CC[C@]43C)[C@H]2C1 | -71.4% (active) | 21.8% | 95.6% | 100% | -47.5% (active) | 75.8% | 94.5% | 115% | -98.7% (active) | 109% |
| COc1ccc(C(=O)/C=C/c2cc(F)cc(C(F)(F)F)c2)cc1S(N)(=O)=O | -77.9% (active) | -68.3% (active) | 63.2% | -92.6% (active) | -72.9% (active) | -10.2% (active) | 3.71% (active) | -55.5% (active) | -91.3% (active) | -68.4% (active) |
| COC(=O)CC1CC1C1Cc2c(nc(N(C)S(C)(=O)=O)nc2C(C)C)-c2ccc(F)cc21 (stereo not given) | 58.7% | 66.9% | 92.3% | 91.2% | 84.9% | 33.9% | 57.2% | 56.5% | 79.1% | 104% |
| COc1ccc(/C=C/C(=O)c2ccc(S(=O)(=O)NCCNc3nc(Nc4ccc(F)cc4)nc(N(C)C)n3)cc2)cc1 | 1.91% (active) | -46.4% (active) | 52.6% | 36.1% | 20.8% | 15.7% | 21.2% | 29.6% | -55.4% (active) | 31.6% |
| O=C(CNc1nc(-c2ccccc2)cs1)Nc1cccc(Cl)c1 | 5.51% (active) | 32.1% | 50.2% | 51% | 26.9% | 18.9% | 35.5% | 19.8% | 7.96% (active) | 42.8% |
| C/C(=N\NC(N)=S)c1ccc(Nc2nc(SC(C)C)nc(-c3ccccc3)c2C#N)cc1 | 77.1% | 57.9% | 104% | 63.5% | 32% | 59.2% | 75.5% | 48.1% | 29.8% | 80.9% |
| C=C[C@@]12CN3CC[C@]1(O)[C@@](C(=O)OC)(CO2)c1[nH]c2ccccc2c1C3 | 63.7% | 92.7% | 105% | 84.4% | 81.8% | 41.3% | 18.3% | 63.9% | 67.2% | 89.4% |
| O=C(c1ccc(Cl)cc1)C1[C@H](c2ccccc2Br)[C@@H](c2ccccc2)NC12C(=O)Nc1ccc(Cl)cc12 (stereo not given in full) | 8.84% (active) | -14.6% (active) | 36.5% | 33.6% | 6.14% (active) | 38.1% | 15.9% | 22% | -91% (active) | 55.4% |
